Assay results: PubChem BioAssay AID1347071 (National Center for Advancing Translational Sciences (NCATS), 2019)
In all, about 410,000 compounds went through this assay and about 260 (0.063%) were called active. Inconclusive results (about 2%) are left out. This excerpt belongs to a sample that is enriched for actives. Unmarked numbers belong to inactive results. Calls come from the whole dose curve; as a rule, active = well fitted activation curve with a large enough effect; inconclusive = small, poorly fitted or top-dose-only effect; inactive = no such curve, though single readings can be large or run the other way.

Experiment: qHTS for compounds that reverse cellular toxicity of Amyloid beta (A-beta) peptide in yeast: Primary Screen; note: nearly all actives have a fitted effect of over 55% in size
Details: yeast expressing A-beta42, growth rescue, OD600, 48 h; series mostly up to 46.1 µM; growth rescue: at the top concentration
Excerpt: The A-beta peptide is produced by the processing of the amyloid precursor protein (APP) by two proteases, beta and gamma secretases. […] A-beta42 is regarded as the most amyloidogenic form due to its hydrophobicity; however, precisely how A-beta42 induces neurotoxicity is unclear. To understand further this biology and its potential therapeutic implications for human neurodegenerative disease, a quantitative high-throughput screen for compounds that reverse the cellular toxicity of the A-beta peptide was developed. A yeast based screen was used because it recapitulates the salient feature of protein mis-folding disorder accurately. This cell-based phenotypic screen provides a significant, unbiased advantage by letting the compounds and models inform us which proteins or pathways are most relevant. The ideal chemical candidates would therefore have activity in both our primary yeast and secondary neuronal toxicity assays, as well as in mouse models. They will be valuable tools for dissecting diverse protein homeostasis pathologies and could potentially become the focus for future pre-clinical development. For this luminescence assay, inhibition of A-beta rescues the toxic effect in the yeast cell, resulting in increase of signals and the desired phenotype of "Activator". This screen is run against the Molecular Libraries Small Molecule Repository (MLSMR) and the NCGC Sytravon Library Collection.
NIH Chemical Genomics Center [NCGC]
NIH Molecular Libraries Probe Centers Network [MLPCN]
Assay Submitter (PI): Susan Lindquist, Whitehead Institute, Massachusetts Institute of Technology
[1] Vassar R,et al (1999). Beta-secretase cleavage of Alzheimer's amyloid precursor protein by the transmembrane aspartic protease BACE. Science. 286: 735-741.
[2] Yan R, et al (1999). Membrane-anchored aspartyl protease with Alzheimer's disease beta-secretase activity. Nature. 402: 533-536.
Two and a half microliter / well of yeast growth medium were dispensed in a 1536 assay plate. Compounds were pinned using the Kalypsys robotic system followed by addition of 2.5 uL / well yeast solution. The assay plates were incubated at 30 C. After 48 hr, the absorbance signal at 600 nm was obtained using the PerkinElmer ViewLux plate reader to assess yeast growth. The data was normalized to the positive control of an equimolar mixture of ferric chloride (FeCl3) and clioquinol and to the negative control DMSO.

Row | Structure (SMILES) | growth rescue | Potency
1 | COc1ccccc1N1CCN(C(=O)C2CCN(S(=O)(=O)c3c(C)noc3/C=C/c3ccc(C)cc3)CC2)CC1 | -1.97% | 
2 | COc1ccc(-c2onc(C)c2C)cc1S(=O)(=O)NCc1cccs1 | -11.1% | 
3 | CC(C)(C)NC(=O)NC(=O)COC(=O)Cc1ccc(Cl)cc1Cl |  | 11.2 µM (active)
4 | CCOC(=O)c1cnc2c(C)cc(C)cc2c1Nc1ccc(N2CCOCC2)cc1 | -5.22% | 
5 | CC1=C(C(=O)OCc2ccc(C)cc2)C(c2c(Cl)cccc2Cl)CC(=O)N1 (configuration not stated) | 0.21% | 
6 | N#Cc1ccc(-c2nc3c(Cl)cc(C(F)(F)F)cn3c2Cc2ccccc2C(F)(F)F)cc1 | 5.35% | 
7 | Cn1c(=O)c2c(nc(Oc3ccc(C#N)cc3)n2Cc2ccc(Cl)cc2Cl)n(C)c1=O | -7.43% | 
8 | Cc1ccccc1-n1c(=O)c2ccccc2n(Cc2ccc(F)cc2)c1=O | 8.53% | 
9 | Cc1ccc2oc3c(c(=O)c2c1)C(c1ccc(O)cc1)N(Cc1ccc2c(c1)OCO2)C3=O (configuration not stated) | 5.68% | 
10 | COc1ccc(Cn2c(C(=O)O)c(CNCc3cccc(OC)c3)c3ccc(C)cc32)cc1 | -9.33% | 
11 | O=C(NC1(C(F)(F)F)N=C(c2ccccc2)N(C2CCCCC2)C1=O)c1ccccc1F (configuration not stated) | -14.2% | 
12 | Cc1cccc(N2CCN(C3=C(c4ccccc4)C(=O)c4ccccc43)CC2)c1C | -1.76% | 
13 | C#CCOc1ccc(C2CC(=O)Nc3c2c(C)nn3-c2nc(C)cc(C)n2)cc1 (configuration not stated) | 2.23% | 
14 | CCn1c2c(c(=O)n3ncc(C(=O)N4CCN(c5ccccc5)CC4)c13)CN(Cc1ccc(OC)cc1)CC2 | -35% | 
15 | Cc1c(-c2nc(-c3ccc4c(c3)OCO4)no2)nnn1-c1ccc(Br)cc1F | -2.02% | 
16 | CCOc1ccc(CNCCSc2nnnn2C)cc1 | -10.3% | 
17 | Cc1cc2n(n1)C(c1cc(C(C)(C)C)c(O)cc1O)Nc1ccccc1-2 (configuration not stated) | -7.92% | 
18 | CCN(C(=O)Cn1cc(S(=O)(=O)N2CCN(c3ccccc3F)CC2)c2ccccc2c1=O)c1ccc(C)c(C)c1 | -0.545% | 
19 | CCOC(=O)c1ccc(N2C(=O)c3n[nH]c(-c4ccco4)c3C2c2ccc(O)cc2)cc1 (configuration not stated) | -17% | 

Row | Structure (SMILES) | growth rescue | Potency
20 | CCC(=O)N1c2ccccc2CC1C(=O)N1CCN(c2ccccc2)CC1 (configuration not stated) | -3.88% | 
21 | Cc1cc(C)cc(-n2ccnc2SCC(=O)Nc2nc3ccccc3s2)c1 | -20.3% | 
22 | COc1ccc(-c2cc(NCc3ccc(F)cc3)n3cnnc3n2)cc1 | -4.36% | 
23 | Cc1csc2nc(COC(=O)c3ccc(NC(=O)COc4ccccc4F)cc3)cc(=O)n12 | -4.93% | 
24 | CCOC(=O)c1cc(NC(=O)c2ccc(F)cc2)c(=O)n2c1oc1ccccc12 | -10.2% | 
25 | CCOC(=O)c1cccc(NC(=O)C(Cc2ccccc2)NS(=O)(=O)c2cccc3nsnc23)c1 (configuration not stated) | 2.38% | 
26 | Cc1ccc(-n2nnnc2CNC(=O)c2ccccc2C)cc1C | -1.32% | 
27 | COc1ccccc1NC(=O)c1sc2nc(C)c(C(=O)Nc3ccc(Cl)cc3)c(-c3ccc(Br)cc3)c2c1N | 0.809% | 
28 | O=C(CNS(=O)(=O)c1cccs1)N1CCN(c2ccccc2Cl)CC1 | 5.4% | 
29 | Cc1c(NC(=O)C(C)(C)C)cccc1-c1nc2ccccc2s1 | -1.45% | 
30 | CCCCOC(=O)CSc1ncnc2sc3c(c12)CCC(C)C3 (configuration not stated) | -2.39% | 
31 | CCOC(=O)C1CCN(c2csc3ccc(C)cc3c2=O)CC1 | 5.03% | 
32 | CSc1nsc(SC)c1NC(=O)OC1CCCCC1 |  | 4.47 µM (active)
33 | CC1=C(C(=O)Nc2ccccc2Cl)C(c2cccs2)n2ncnc2N1 (configuration not stated) | -18.5% | 
34 | COc1ccc(OC)c(CCNC(=O)CCCn2c(=O)c3cccn3c3cccnc32)c1 | -8.83% | 
35 | COc1cccc(CNC(=O)CN2C(=O)CCc3cc(S(=O)(=O)N4CCOCC4)ccc32)c1 | -1.3% | 
36 | COc1ccc(OCCCn2c(C)nc3cc(C)c(C)cc32)cc1 | -4.77% | 
37 | Cc1onc(-c2ccc(F)cc2F)c1C(=O)Nc1cccc(C(F)(F)F)c1 | 14.6% | 
38 | CCOC(=O)c1ccc(NC(=O)Cn2cc(S(=O)(=O)Cc3ccccc3F)c3ccccc32)cc1 | -11.8% | 

Row | Structure (SMILES) | growth rescue | Potency
39 | COc1cccc(C(=O)NC2(C(F)(F)F)C(=O)Nc3c2c(=O)[nH]c(=O)n3-c2ccc(C)cc2)c1 (configuration not stated) | -11.2% | 
40 | COc1cc(OC)c(OC)cc1/C=C/c1nc2cc3ccccc3cc2c(=O)n1-c1ccc(F)c(Cl)c1 | 1.71% | 
41 | CCOC(=O)c1cnc2c(C)cc(Cl)cc2c1NCCc1ccc(OC)c(OC)c1 | -7.55% | 
42 | COc1ccc(CCNC(=O)c2cc3cccc4c3n2CC(C)S4)c(OC)c1OC (configuration not stated) | -11.1% | 
43 | COCCn1c(SCC(=O)c2cc(C)ccc2C)nc2cc(C(=O)NC3CCCC3)ccc2c1=O | -7.47% | 
44 | COc1ccc(CNC(=O)Cn2nnc(-c3ccccc3F)n2)cc1 | 6.97% | 
45 | CCC1CCCCN1C(=O)Cn1c(=O)n(CCCCCC(=O)NCc2ccccc2)c(=O)c2sccc21 (configuration not stated) | -5.1% | 
46 | CN(Cc1ccccc1)C(=O)c1cc2c(=O)n(C)c3ccccc3c2s1 | -23.3% | 
47 | O=C(CCC1N=C2c3ccccc3N=C(SCc3ccccc3F)N2C1=O)NCCc1ccccc1 (configuration not stated) | -8.87% | 
48 | CC(Sc1oc(-c2ccco2)nc1S(=O)(=O)c1ccc(Br)cc1)c1ccccc1 (configuration not stated) | -9.26% | 
49 | Cc1ccc(C2c3[nH]c4ccccc4c3CCN2C(=O)c2cccc(C)c2)cc1 (configuration not stated) | -11.7% | 
50 | O=C(CSc1nccc(=O)[nH]1)Nc1ccc(N2CCOCC2)c(Cl)c1 | 1.41% | 
51 | CCOc1ccc(CNC(=O)c2ccc(CS(=O)c3ccccc3)o2)cc1 (configuration not stated) | -8.75% | 
52 | CC(C)S(=O)(=O)c1oc(-c2ccc(F)cc2)nc1S(=O)(=O)c1ccc(F)cc1 | -8.6% | 
53 | CCN(CCCNC(=O)c1ccc(Sc2ccc(C)cc2)c(NC(C)=O)c1)c1cccc(C)c1 | -1.54% | 
54 | Cc1ccc(C(=O)CSc2nc(-c3ccccc3)nc3c2CCCC3)c(C)c1 | -11.5% | 
55 | COc1cc(OC)cc(-c2nc3nc(C)c(CCC(=O)Nc4ccc(C)cc4)c(C)n3n2)c1 | -8.3% | 
56 | COc1cc2nc(SCc3ccc(F)cc3)n3nc(CCn4c(C)nc5ccccc54)nc3c2cc1OC | 3% | 
57 | CCOc1ccccc1NC(=O)Cn1c(=O)n(Cc2ccccc2)c(=O)c2c(C)c(C(=O)N(C)C)sc21 | 8.18% | 
